High-throughput results as filed in PubChem.
DT40 TDP1 no CPT: qHTS for Inhibitors of human tyrosyl-DNA phosphodiesterase 1 (TDP1): qHTS in cells in absence of CPT; DT40 Tdp1-/- hTDP1 cells, no CPT, ATP luminescence, 48 h; Potency, µM (top dose mostly 46.2 µM), for the others: top-dose activity change, negative = growth inhibition, usual class: inhibitors; 420,000 compounds, 15% hits; AID 686978, 2013; also: nearly all actives have a fitted effect of over 55% in size
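Cells were dispensed at 400 per well, compounds added by pin tool, plates incubated ≥48 hr at 37 °C, then CellTiter-Glo added for 30 min at room temperature before luminescence reading. Line: DT40 Tdp1-/- complemented with hTDP1; camptothecin omitted.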
HT1080 IDH1KD tx: HT-1080 IDH1 knockdown cell toxicity (counter line); 360,000 compounds, 2% hits; Potency, µM (highest dose often 46.1 µM), inactives show at the highest dose activity, negative = toxicity, actives largely listed as cytotoxic; HT-1080 IDH1 knockdown viability, ATP luminescence, 48 h; AID 686971;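 also: 0% = DMSO wells and -100% = cell-free medium wells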
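% activity derives from luminescence (CellTiter-Glo), normalised to DMSO and no-cell wells. HT-1080-IDH1KD cells, 750/well, had 48 h compound exposure at 37 °C.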
KB-3-1 tox: kills parental KB-3-1 adenocarcinoma cells | KB-3-1 viability, CellTiter-Glo ATP luminescence, 72 h | 400,000 compounds, 1.4% hits | AID 1347075 | Potency, µM (highest dose often 46.1 µM), hits mostly cytotoxic; also: nearly all actives have a fitted effect of over 60% in size
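KB-3-1 cells, DMEM (no phenol red) + 10% FBS; compound by pin transfer, 72 h, 37 °C. Readout: CellTiter-Glo luminescence after 10 min. Data normalized, curve-fitted.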
KB-V1 MDR tox: kills drug-selected multidrug resistant KB-V1 cells; 400,000 compounds, 3.4% hits; AID 1347076; Potency, µM (top dose mostly 46.1 µM), usual class: cytotoxic; KB-V1 MDR cells viability, CellTiter-Glo, 72 h; also: nearly all actives have a fitted effect of over 60% in size
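KB-V1, DMEM (no phenol red) + 10% FBS; cpd pin-transferred, titration series; 72 h, 37 degrees C; CellTiter-Glo, luminescence. Data normalized, curve-fit.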
HT1080NT lethal: kills 2HG-producing HT-1080-NT fibrosarcoma cells; HT-1080-NT fibrosarcoma viability, CellTiter-Glo ATP luminescence, 48 h; Potency, µM (doses to about 46.1 µM), inactives show at the highest dose activity, negative = less viability, hits mostly cytotoxic; 360,000 compounds, 1.6% hits; AID 686970;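 also: NT is the 2HG producing partner of a matched IDH1 knockdown line; 0% = DMSO-treated cells and -100% = media-only wells without cells; nearly all actives have a fitted effect of over 55% in size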
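A 48-hour cytotoxicity screen used HT-1080-NT cells plated 2 hours before compound delivery. ATP-based CellTiter-Glo luminescence measured viability, normalized to DMSO and no-cell controls.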
TDP1 cell CPT: DT40-hTDP1 cell growth loss with CPT | chicken DT40 Tdp1-/-;hTDP1 cells + 20 nM CPT, ATP luminescence, 48 h | Potency, µM (titrated, usually from 46.2 µM), inactives show top-dose activity change, negative = growth inhibition, most hits filed as inhibitors | 420,000 compounds, 12% hits; also: nearly all actives have a fitted effect of over 55% in size
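Cell growth measured by CellTiter-Glo luminescence after a minimum 48 h, 37 C compound exposure with 20 nM CPT in Tdp1-knockout DT40 cells stably expressing hTDP1, seeded 400/well; qHTS titration format.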
* hit, by the source's call; i = inactive; ? = inconclusive; . = not tested or not shown; [ ] = another dose, or the depositor's remark. Rows were chosen to be rich in hits. Some 19% of all compounds tested hit in one or more screens of this group. Calls follow the shape of the dose curve; as a rule, active = well fitted curve in the direction sought with a large enough effect; inconclusive = small, poorly fitted or top-dose-only effect, or another doubt; inactive = no such curve, though single readings can be large; an effect the other way counts as inactive or inconclusive. Unless noted, % is scaled to controls: 0 for no effect and ±100 for the full control effect; potency is read from the fitted curve at half-maximal effect.

SMILES | DT40 TDP1 no CPT | HT1080 IDH1KD tx | KB-3-1 tox | KB-V1 MDR tox | HT1080NT lethal | TDP1 cell CPT
Cc1ccc(N2CC(C(=O)NCc3nnnn3-c3ccc(C)c(C)c3)CC2=O)cc1C (centres undefined) | ? | . | . | . | . | -26.4%
CCC(=O)C1=C(c2ccc(C)cc2)N(C(=O)CC)n2c(nnc2C2CCCCC2)S1 | 25.9µM* | . | . | . | . | ?
COc1ccc(C(=O)NCc2ccc3c(c2)CCN3C(=O)c2cccc(C)c2)cc1OC | -0.8% | . | i | i | . | -9.3%
O=[N+]([O-])c1ccc(Cl)c2cccnc12 | ? | -14.0% | ? | ? | 0.0% | -26.1%
CCN(c1ccccc1)S(=O)(=O)c1cc2c(cc1C)NC(=O)CO2 | -10.7% | -0.6% | i | i | 9.3% | -0.9%
C[C@H]1COc2cc(N3CCC[C@H]3CO)ccc2S(=O)(=O)N1 | 0.0% | 1.2% | i | i | 5.6% | 5.1%
CC1Cc2ccccc2N1C(=O)Cn1cnc2c1c(=O)n(C)c(=O)n2C (centres undefined) | 23.1µM* | -4.1% | i | ? | -3.4% | ?
c1ccc(NN=C(c2ccccc2)c2cccs2)cc1 | 20.6µM* | -20.1% | i | i | -0.8% | -6.7%
COC(=O)CC[C@H](N)C(=O)O | -28.3% | . | . | . | . | -3.2%
CCN(CCCNC(=O)CCn1c(=O)[nH]c2ccccc2c1=O)c1cccc(C)c1 | -18.8% | 5.4% | i | i | 6.1% | -28.4%
COc1ccc(NC(=O)c2oc3ccccc3c2NC(=O)C(C)(C)C)cc1 | ? | ? | i | 9.2µM* | -1.3% | ?
CCCCCCCC(=O)N/N=C(\C)c1ccc(O)cc1O | ? | ? | ? | i | ? | ?
O=c1c2cnn(-c3ccc(Cl)cc3)c2ncn1Cc1cccc(C(F)(F)F)c1 | ? | . | i | i | . | -18.2%
COc1cccc(CSc2nc3cc4c(cc3cc2C)OCCO4)c1 | 29.1µM* | -27.4% | ? | ? | -15.6% | ?
COc1ccc(NC(=O)c2ccco2)cc1NC(=O)c1cc(Cl)ccc1OC | -23.9% | . | . | . | . | -10.5%
O=C(NCC1CCCO1)c1ccc(S(=O)(=O)N2CCC(c3nc4ccc(Cl)cc4[nH]3)CC2)cc1 (centres undefined) | 23.1µM* | ? | i | i | ? | 25.9µM*
C[C@H]1CN([C@@H](C)CO)C(=O)CCCn2nncc2CO[C@H]1CN(C)S(=O)(=O)c1ccc(F)cc1 | -3.5% | 1.8% | i | i | 2.8% | -3.3%
CCOC(=O)C(C)(C)N(Cc1cccc(C)c1)S(=O)(=O)c1cccc([N+](=O)[O-])c1 | ? | -7.9% | 16.4µM* | 7.31µM* | -0.6% | ?
CCN(CC(=O)Nc1ccc(Br)c(C)c1)CC(=O)NC(C)C | 14.6µM* | -8.4% | i | i | -14.4% | ?
CCOC(=O)N1CCN(S(=O)(=O)c2ccc(C(=O)N(CCCN(C)C)c3nc4ccc(Cl)cc4s3)cc2)CC1 | 18.4µM* | -11.7% | i | i | -18.1% | ?
Cc1ccc(C)c(NC(=O)c2cc(-c3cccnc3)nc3ccccc23)c1 | ? | 11.8% | i | i | 16.1% | ?
NC(=O)c1ccc(NC(=O)COC(=O)C2(c3cccc(F)c3)CCCC2)cc1 | 25.9µM* | -0.2% | i | i | 0.5% | ?
CCOc1ccccc1NC(=O)c1cc(S(=O)(=O)N2CCOCC2)cn1C | -1.6% | . | . | . | . | 5.3%
CC(=O)O[C@@H]1CC2C(C)(C)C(=O)C=C[C@]2(C)C2CC[C@]3(C)C(=CC[C@H]3C3CO[C@@H](C(C)(C)O)[C@H](O)C3)[C@@]21C (some centres undefined) | -7.8%[9.04 µM] | . | . | . | . | ?
COc1cc2c(cc1OC)C(C)N(C(=O)Nc1ccccc1)CC2 (centres undefined) | 4.11µM* | 2.59µM* | 6.51µM* | ? | 2.91µM* | 3.66µM*
SMILES | DT40 TDP1 no CPT | HT1080 IDH1KD tx | KB-3-1 tox | KB-V1 MDR tox | HT1080NT lethal | TDP1 cell CPT
Oc1ccc(CCNc2c3ccccc3nc3ccccc23)cc1O | 1.46µM* | ? | 18.4µM* | i | 23.1µM* | 1.16µM*
CCOC(=O)C1=C(CSc2nccn2C)NC(=O)NC1c1cc(C)ccc1C (centres undefined) | -13.2% | ? | i | i | -1.0% | -8.0%
O=C(Nc1nccs1)C1CC=CCC1C(=O)OCC(F)(F)C(F)F (centres undefined) | -0.5% | 0.4% | i | i | 6.3% | 0.7%
C/C(=N\NC(=O)COc1ccccc1-c1ccccc1)c1ccccn1 | 2.59µM* | ? | ? | 4.11µM* | ? | 2.59µM*
COc1ccccc1[N+](=O)[O-] | 8.7% | 0.8% | i | i | 10.6% | -11.1%
CCOC(=O)c1cc(OC(=O)c2cc(OC)c(OC)c(OC)c2)n(-c2ccccc2)n1 | . | . | i | i | . | .
O=C(NCCCN1CCN(c2ccccc2F)CC1)C1COc2ccccc2C1 (centres undefined) | ? | . | i | i | . | 25.9µM*
CC(=O)NC(c1cc(F)c2cccnc2c1O)C1CC1 (centres undefined) | . | . | ? | i | . | .
CCOC(=O)c1ccc(NS(=O)(=O)c2cc(Br)cc3c2N(C(C)=O)C(C)C3)cc1 (centres undefined) | 8.2µM* | . | ? | i | . | 9.2µM*
COc1ccccc1N1CCN(c2ncnc3c2nnn3C)CC1 | ? | . | i | i | . | ?
Cc1ccc(OCC(=O)N/N=C\c2ccc(-c3cccc(C(=O)O)c3)o2)c(C)c1 | -19.5% | 1.1% | i | i | 3.7% | -9.1%
COc1ccc(OC)c(NC(=O)CCCc2nnc3n(C(C)C)c(=O)c4sccc4n23)c1 | ? | . | . | . | . | -16.8%
CCN1CCc2c(sc(NC(=O)c3ccc(S(=O)(=O)N4CCOCC4)cc3)c2C(N)=O)C1 | ? | 5.7% | i | i | -7.5% | ?
O=C(Nc1ccccc1F)c1csc(COCCO)n1 | 3.5% | 11.1% | i | i | 1.6% | -21.3%
CCOc1ccc(NC(=O)c2cc([N+](=O)[O-])ccc2N2CCOCC2)cc1 | ? | ? | i | 23.1µM* | ? | ?
CCN(CC)S(=O)(=O)c1cccc(C(=O)NC(Cc2c[nH]c3ccccc23)c2nnc3n2CCC3)c1 (centres undefined) | ? | 10.6% | i | i | 9.6% | -4.5%
CCn1c(CN2CCCCC2)nc2cc(NC(=O)COc3cc(C)ccc3C(C)C)ccc21 | ? | . | ? | i | . | 18.4µM*
